This is a sample that favours compounds with a hit; in the whole collection about 27% have one here.
CYP2C9 activ: activators of human CYP2C9; P11712; recombinant CYP2C9, luciferin-H conversion, luminescence; stronger effect = higher value; factor 1 = untreated enzyme, 0 = blocked; activation factor at 5 µM; 96,000 compounds, 1.4% hits;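 active = activation factor of 2 or more for CYP2C9 at a 5 µM dose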
Target sequence (P11712 whole entry, looked up): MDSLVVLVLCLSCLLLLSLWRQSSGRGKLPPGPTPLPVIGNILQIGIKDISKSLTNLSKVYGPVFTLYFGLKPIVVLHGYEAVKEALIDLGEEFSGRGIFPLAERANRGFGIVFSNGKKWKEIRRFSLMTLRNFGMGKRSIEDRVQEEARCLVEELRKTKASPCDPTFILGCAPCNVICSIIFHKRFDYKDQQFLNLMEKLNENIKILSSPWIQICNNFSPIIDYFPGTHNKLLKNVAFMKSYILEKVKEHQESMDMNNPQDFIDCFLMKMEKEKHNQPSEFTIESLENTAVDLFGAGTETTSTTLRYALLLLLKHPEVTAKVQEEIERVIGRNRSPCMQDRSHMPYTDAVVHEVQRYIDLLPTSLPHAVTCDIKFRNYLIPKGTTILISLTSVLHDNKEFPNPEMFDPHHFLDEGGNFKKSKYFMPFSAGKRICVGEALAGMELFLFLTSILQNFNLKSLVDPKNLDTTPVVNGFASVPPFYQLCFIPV
CYP2C19 activ: activators of human cytochrome P450 2C19; AID 1025; 96,000 tested, under 10 active; activation factor at 5 µM; recombinant CYP2C19, luciferin-H EGE luminescence; stronger effect = higher value; 0 = fully inhibited enzyme, 1 = untreated enzyme;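 active = activation factor of at least 2 at 5 µM in the primary screen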
CYP2C19 inhib: inhibitors of human CYP2C19; P33261; CYP2C19 Supersomes, luciferin-H EGE luminescence, 30 min; inhibition, % at 5 µM; 96,000 compounds, 21% hits;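 active = CYP2C19 inhibition above a set limit at 5 µM in the primary screen, cut at about 50% in these data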
Cav32 inh: inhibitors of human Cav3.2 T-type calcium channel | O95180 | Cav3.2-expressing cells, Fluo-4 calcium fluorescence FDSS; stronger effect = lower value | B-score at 10 µM | 100,000 compounds, 4% hits;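 active = single-dose well whose peak fluorescence ratio is a statistical outlier from its plate by either plate-standardised score or position-corrected B-score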
CYP2C9 inhib: human CYP2C9 inhibition. P11712. CYP2C9 Supersomes, luciferin-H conversion, luminescence. inhibition, % at 5 µM. 96,000 compounds, 20% hits. AID 777;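 active = blocking of liver enzyme CYP2C9 beyond about 50% at 5 µM, limit read from the data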
A number is an active result; i = inactive; nt = no result shown.

SMILES | CYP2C9 activ | CYP2C19 activ | CYP2C19 inhib | Cav32 inh | CYP2C9 inhib
COC(=O)c1cc(=O)n(Cc2ccc3c(c2)OCO3)c(=Nc2ccccc2)s1 | i | i | i | i | 68
COC(=O)c1ccc(NC(=O)Cc2ccc(C)cc2)cc1 | i | i | i | i | i
O=C(Nc1cccc(F)c1)c1ccccc1 | i | i | i | i | i
CCC(Sc1n[nH]c(=O)[nH]c1=O)C(=O)OCc1ccccc1 (centres undefined) | i | i | i | i | i
NC(=O)C1CCN(C(c2ccccc2)c2nnnn2C2CCCC2)CC1 (centres undefined) | nt | nt | nt | i | nt
Cc1cc(Cl)ccc1OCCCC(=O)Nc1cccnc1 | i | i | 50 | i | i
COc1ccc(/C(N)=N/OC(=O)CSc2ccccc2)cc1OC | i | i | i | i | i
O=C(/C=C/c1ccc([N+](=O)[O-])cc1)NCCSc1ccccc1 | i | i | i | -3.79 | i
CCCCCSc1nc(N2CCOCC2)c2c(c1C#N)CC(C)(C)OC2 | i | i | i | i | 82.8
c1ccc(OCc2nn3c(C4CCCCC4)nnc3s2)cc1 | i | i | i | i | 51
Cc1nn2c(-c3ccncc3)nnc2c2ccccc12 | i | i | 85.2 | i | i
Cc1ccc(SC(C)C(=O)Nc2ccncc2)cc1 (centres undefined) | i | i | 99.6 | i | 96.6
CC1CN(C(=O)C(C)Sc2nc3ccccc3s2)CC(C)O1 (centres undefined) | i | i | 94 | i | i
CCCCn1nnnc1SCC(=O)N1CCOCC1 | i | i | i | i | i
COc1ccc(-c2nnc(SC(C)C(=O)Nc3c(C)n(C)n(-c4ccccc4)c3=O)o2)cc1 (centres undefined) | i | i | i | i | i
Cc1nc(N2CCN(S(=O)(=O)c3cccc4nonc34)CC2)c2c3c(sc2n1)CCCC3 | i | i | i | i | i
CC(=O)NCCn1c(SCC(=O)c2ccc(Cl)cc2)nc2ccccc2c1=O | i | i | i | i | i
COc1ccc(C)cc1NC(=O)CN(C)S(=O)(=O)c1cccs1 | 2.3 | i | 89 | i | i
Cc1ccc(C(=O)N/N=C/c2cc(C)n(-c3ccc(Br)cc3)c2C)cc1[N+](=O)[O-] | i | i | i | i | i
OC(CC1CC12c1ccccc1-c1ncccc12)(c1ccccc1)c1ccccc1 (centres undefined) | i | i | 92 | i | 97
O=C(NCC1CCCO1)Nc1ccc(Cl)cc1 (centres undefined) | i | i | i | i | i
O=C(CCCn1c(SCC(=O)c2ccc(Cl)cc2)nc2ccccc2c1=O)NCc1ccco1 | i | i | i | i | 54
CSC1=NCCN1C(=O)Cc1ccc(Cl)cc1 | i | i | 57 | i | i
O=C(c1ccccc1)c1nc2ccccc2[nH]c1=O | i | i | i | i | i
Cc1oc(C(C)(C)C)cc1C(=O)N1CCCC1C(=O)O (centres undefined) | nt | nt | nt | i | nt
SMILES | CYP2C9 activ | CYP2C19 activ | CYP2C19 inhib | Cav32 inh | CYP2C9 inhib
CCN1CCN(S(=O)(=O)c2cc(OC)c(Cl)cc2OC)CC1 | i | i | i | i | i
Cc1ccc(C)c(S(=O)(=O)Nc2ccc(O)cc2)c1 | i | i | 72 | i | i
CC(=O)Nc1c(NCC(C)C)c2ccccc2oc1=O | nt | nt | nt | i | nt
Cc1ccc(S(=O)(=O)N(C)c2ccc(C(=O)N3CCC(C(N)=O)CC3)cc2)cc1 | i | i | i | i | i
O=C(COc1ccccc1Br)NCc1ccccn1 | i | i | 65 | i | i
Cc1ccc(C(=O)CSc2nc(C)cc(SCc3nnc(-c4ccccc4)o3)n2)cc1 | i | i | i | i | i
COC(=O)C1=C(C)N(c2cccc(C)c2)C(=O)/C1=C\c1cccs1 | i | i | i | i | 50
CC1Cc2ccccc2N1C(=O)CSc1nnnn1C (centres undefined) | i | i | i | i | i
COc1ccccc1CNc1ccc(N2CCCCC2)cc1 | i | i | 76.8 | i | i

High-throughput results: PubChem, several laboratories
